In PubChem BioAssay (NCI):
About 83,000 compounds went through this panel and 20% of them were active in at least one assay; those are over-represented in the sample as a whole.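 Plates (96-well) were seeded with cells, treated with compound at one concentration, and incubated for 48 hours before percent growth was determined.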 Calls of active or inactive are those of the source. The calls were made as follows: active = growth percent below 10; inactive = the rest.

Tested on: HL-60(TB) leukemia
Test: NCI-60 one-dose screen, 48 h (100 = growth as untreated, 0 = no growth, -100 = all killed)
Details: 10 µM unless noted

SMILES	growth
CCCCCCCCCCCCNC(=O)[C@H]1CSC(c2ccsc2)N1 (some centres undefined)	-12.6% (active)
Cc1cccc(NC2=C(C#N)C(=O)NC3(CCCC3)S2)c1	89.7% (inactive)
O=[N+]([O-])c1ccc(Sc2ccncn2)c([N+](=O)[O-])c1	16.8% (inactive)
CC[C@@H]1NC(=O)[C@@H]2CCCCN2C(=O)[C@@H]2CCCN2C(=O)[C@@H](NC(=O)[C@H](Cc2cc(F)cc(F)c2)NC(=O)Nc2ccc(C3CC3)cc2F)[C@H](C)OC(=O)[C@@H]2C[C@@H](C)CN2C1=O	5.69% (active)
